Experimental findings from PubChem BioAssay (EPA / NIEHS) are described below.

The nature of assay [1]: APR_HepG2_CellCycleArrest_24hr: Apredica 24-hour HepG2 Assay for Cell Cycle Arrest (AID 2282905).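 Further: cell cycle arrest scored as ratio of 2N to 4N nuclear DNA content.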 The following applies: imaging, actives raise or lower the signal. An outline of the steps: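 Step one: dose HepG2 with test compounds, 0.39–200 uM, 0.5% DMSO, 24 hr. Step two: fix, permeabilize, stain nuclei with Hoechst 33342. Step three: image six fields per well at 20x, quantify DNA content, fit bidirectionally relative to DMSO.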

A short description of assay [2]: APR_HepG2_NuclearSize_24hr: Apredica 24-hour HepG2 Assay for Nuclear Size (AID 2282907). The following applies: high-content imaging, actives raise or lower the signal. The method, boiled down: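 After fixation and permeabilization, 24-hr-treated HepG2 cells were stained with Hoechst 33342 and imaged on an ArrayScan (20x). Doses spanned 0.39–200 uM in duplicate. Nuclear diameter changes in either direction were fitted relative to 0.5% DMSO controls.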

Assay [3] can be described thus: APR_HepG2_CellLoss_24hr: Apredica 24-hour HepG2 Assay for Cell Loss (AID 2282908).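 On AC50: fit in both directions so a hit may be cell loss or gain.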 The following applies: high-content imaging. The method, boiled down: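 Duplicate wells received compound at ten concentrations (0.39–200 uM; final DMSO 0.5% v/v). After fixation with formaldehyde, nuclei stained with Hoechst 33342 were imaged at 20x. Loss or gain of cell count was fitted relative to DMSO controls.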

Assay [4] in a line: APR_HepG2_MicrotubuleCSK_24hr: Apredica 24-hour HepG2 Assay for Microtubule CSK Stabilty (AID 2282909). The settings on record: HepG2 microtubule cytoskeleton imaging, actives raise or lower the signal. An outline of the steps: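 Microtubule stability is scored from tubulin immunofluorescence in fixed HepG2 cells imaged at 20x. Cells receive ten compound concentrations up to 200 uM for 24 h; taxol and DMSO serve as positive and negative controls.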

A short description of assay [5]: APR_HepG2_MitoticArrest_24hr: Apredica 24-hour HepG2 Assay for Mitotic Arrest (AID 2282910). The settings on record: high-content imaging, actives raise or lower the signal. An outline of the steps:
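High-content imaging of fixed HepG2 cells labeled with Hoechst 33342 and anti-phospho-histone H3, after 24 h treatment. Ten concentrations 0.39 to 200 uM in duplicate, final DMSO 0.5%; changes fitted both directions relative to DMSO.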

A short description of assay [6]: APR_HepG2_MitoMembPot_24hr: Apredica 24-hour HepG2 Assay for Mitochondrial Membrane Potential (AID 2282911). The following applies: imaging, actives raise or lower the signal. The method, boiled down:
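HepG2 cells exposed 24 h to 0.39–200 uM compounds in duplicate, 0.5% v/v DMSO final. MitoTracker Red CMXRos 250 nM loaded 30 min before formaldehyde fixation; high-content imaging at 20x, bidirectional fit versus DMSO.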

Assay [7] is described as follows: APR_HepG2_MitoMass_24hr: Apredica 24-hour HepG2 Assay for Mitochondrial Mass (AID 2282912). The following applies: high-content imaging, actives raise or lower the signal. The method, boiled down: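 Readout: fluorescence of MitoTracker Red CMXRos (250 nM, added 30 min pre-fixation) in fixed HepG2 cells imaged by HCS. Exposure lasted 24 hr at 0.39–200 uM; increases and decreases were both fitted relative to DMSO.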

Assay [8] can be described thus: APR_HepG2_p53Act_24hr: Apredica 24-hour HepG2 Assay for p53 Activation (AID 2282913).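 Further: p53 protein immunofluorescence averaged per cell in HepG2 with Hoechst nuclei.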 The following applies: high-content imaging, actives raise or lower the signal. An outline of the steps: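 HepG2 cells exposed 24 h to compounds at 0.39–200 uM in duplicate, 0.5% v/v DMSO final; fixed, permeabilized, stained with anti-p53 antibody and Hoechst 33342; fluorescence imaging; bidirectional curve fit versus DMSO.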

The nature of assay [9]: APR_HepG2_CellCycleArrest_72hr: Apredica 72-hour HepG2 Assay for Cell Cycle Arrest (AID 2282914). The following applies: high-content imaging, actives raise or lower the signal. The method, boiled down:
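HepG2 cells exposed 72 h in duplicate to 0.39–200 uM compound, 0.5% DMSO final. Formaldehyde-fixed, Hoechst 33342-stained nuclei imaged at 20x, six fields per well; DNA content per valid cell quantified by cell-cycle image analysis, bidirectional fit versus DMSO.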

Assay [10] is described as follows: APR_HepG2_CellLoss_72hr: Apredica 72-hour HepG2 Assay for Cell Loss (AID 2282915). The settings on record: high-content imaging. The method, boiled down:
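Cell number comes from Hoechst 33342-labelled nuclei, imaged at 20x after 3.7% formaldehyde fixation. Dosing was 0.39–200 uM, ten concentrations in duplicate, 0.5% DMSO final, for 72 h. Bidirectional fit relative to DMSO baseline.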

Assay [11] is described as follows: APR_HepG2_P-H2AX_72hr: Apredica 72-hour HepG2 Assay for H2AX Phosphorylation (AID 2282916).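 Further: phospho-histone H2A.x immunostain intensity per cell marking DNA damage.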 The settings on record: imaging, actives raise or lower the signal. The method, boiled down:
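Phospho-H2A.x imaging endpoint in HepG2 after 72 hr compound exposure (0.39–200 uM, duplicate wells). Activity derived by bidirectional curve fitting with DMSO as baseline.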

Assay [12] can be described thus: APR_HepG2_MitoMembPot_72hr: Apredica 72-hour HepG2 Assay for Mitochondrial Membrane Potential (AID 2282917). The following applies: imaging, actives raise or lower the signal. An outline of the steps: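 Membrane potential read by MitoTracker Red CMXRos (250 nM, 30 min, pre-fixation) fluorescence imaging of HepG2 after 72 hr exposure. Ten concentrations, 0.39–200 uM, duplicate wells, 0.5% DMSO; fitted in both directions against DMSO baseline.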

The nature of assay [13]: APR_HepG2_MitoticArrest_72hr: Apredica 72-hour HepG2 Assay for Mitotic Arrest (AID 2282918). The following applies: high-content imaging, actives raise or lower the signal. The method, boiled down: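 HepG2 cells treated 72 h at 0.39–200 uM, 0.5% DMSO final; formaldehyde-fixed, stained with Hoechst 33342 and phospho-histone H3 antibody, imaged by high-content fluorescence; bidirectional fit versus DMSO.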

The nature of assay [14]: APR_HepG2_MicrotubuleCSK_72hr: Apredica 72-hour HepG2 Assay for Microtubule CSK Stabilty (AID 2282919). The following applies: HepG2 microtubule cytoskeleton, high-content imaging, actives raise or lower the signal. The method, boiled down: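 High-content imaging of alpha-tubulin staining in fixed HepG2 cells after 72 hr treatment with ten concentrations from 0.39 to 200 uM (0.5% DMSO). Fitting was bidirectional against DMSO; taxol served as positive control.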

Assay [15] is described as follows: APR_HepG2_P-H2AX_24hr: Apredica 24-hour HepG2 Assay for H2AX Phosphorylation (AID 2282920). The following applies: high-content imaging, actives raise or lower the signal. The method, boiled down:
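HepG2 cells dosed 24 h at 0.39–200 uM (10 points, duplicate, 0.5% DMSO final). Formaldehyde-fixed and permeabilized, then immunostained for phospho-H2A.x with Hoechst. Fluorescence quantified by high-content imaging, fitted bidirectionally versus DMSO.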

A short description of assay [16]: APR_HepG2_StressKinase_72hr: Apredica 72-hour HepG2 Assay for Stress Kinase (AID 2282921). The settings on record: HepG2 stress kinase (phospho-c-Jun) imaging, actives raise or lower the signal. The method, boiled down: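 Stress kinase signal reflects nuclear phospho-c-Jun staining in fixed, permeabilized cells exposed 72 h to compound at 0.39–200 uM; DMSO-normalized, fitted for increases or decreases.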

A short description of assay [17]: APR_HepG2_StressKinase_24hr: Apredica 24-hour HepG2 Assay for Stress Kinase (AID 2282922). The settings on record: HepG2 stress kinase (phospho-c-Jun) imaging, actives raise or lower the signal. An outline of the steps:
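High-content imaging of phospho-c-Jun immunofluorescence in fixed, permeabilized HepG2 cells after 24 h dosing. Ten concentrations, 0.39 to 200 uM, run in duplicate at 0.5% v/v DMSO; gain or loss of signal versus DMSO.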

The nature of assay [18]: APR_HepG2_p53Act_72hr: Apredica 72-hour HepG2 Assay for p53 Activation (AID 2282923).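 Further: average cellular p53 protein immunofluorescence intensity in HepG2 cells.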 The settings on record: high-content imaging, actives raise or lower the signal. An outline of the steps: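 Fixed-cell p53 staining (sheep primary, Cy5 secondary) measured by fluorescence imaging following 72 hr treatment at 0.39–200 uM in 0.5% DMSO; DMSO served as negative control and baseline.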

Assay [19] in a line: APR_HepG2_MitoMass_72hr: Apredica 72-hour HepG2 Assay for Mitochondrial Mass (AID 2282924).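 Further: MitoTracker Red CMXRos stain intensity per cell imaged as mitochondrial mass.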 The settings on record: high-content imaging, actives raise or lower the signal. The method, boiled down:
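Readout is imaged MitoTracker Red (250 nM, 30 min, pre-fixation) signal, fitted bidirectionally against DMSO baseline. Human HepG2 liver cells received compound 0.39–200 uM in duplicate for 72 hr, final DMSO 0.5%.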

Assay [20] can be described thus: APR_HepG2_NuclearSize_72hr: Apredica 72-hour HepG2 Assay for Nuclear Size (AID 2282925). The following applies: high-content imaging, actives raise or lower the signal. An outline of the steps: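 Nuclear size was read by high-content imaging of Hoechst 33342 stain after formaldehyde fixation. Compounds ran 72 h on HepG2 at 0.39 to 200 uM, with final DMSO 0.5% v/v. Curves fitted both directions relative to DMSO control.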

Calls of active or inactive are those of the source. How the source made its calls: active means hit-call score of the fitted dose curve at least 0.9, where 1 is the maximum; inactive means score below 0.9.

Take `CCOc1cccc(C2(N3CCN(c4ccccc4)CC3)CCC(C)CC2)c1` (stereo not drawn): the compound was classed as inactive in [1], in assay [2], in [3], in assay [4], in [5] and in assay [6]. Further, the compound was called inactive in assay [7], in assay [8], in [9], in [10], in assay [11] and in [12]. The result in assay [13], in assay [14], in assay [15], in assay [16], in assay [17] and in assay [18] was inactive. For the same compound, the compound was called inactive in [19] and in [20].
Turning to `CS(=O)(=O)NC(=O)c1cc(Oc2ccc(C(F)(F)F)cc2Cl)ccc1[N+](=O)[O-]`, the compound was called inactive in assay [1], in assay [2], in assay [3], in [4], in assay [5] and in assay [6]. Further, the result in assay [7], in assay [8], in assay [9], in [10], in assay [11] and in [12] was inactive. Moreover, the result in assay [13], in assay [14], in assay [15], in assay [16], in assay [17] and in assay [18] was inactive. The compound was classed as inactive in assay [19] and in assay [20].
In the case of `O=C(O)C1C2CCC(O2)C1C(=O)O` (stereo not drawn), the outcome in assay [1], in assay [2], in assay [3], in assay [4], in assay [6] and in assay [9] was inactive. Besides, the outcome in assay [12], in assay [14], in assay [16] and in assay [17] was inactive. For the same compound, the AC50 is 26.6 µM (active) in assay [5]; 41.4 µM (active) in [7]; 24.4 µM (active) in assay [8]; 21.5 µM (active) in assay [10]; 22.2 µM (active) in [11]; 19.6 µM (active) in assay [13]. For the same compound, the AC50 in assay [15] is 29.4 µM (active); in [18] it was 21.2 µM (active); in [19] it was 50.2 µM (active); in assay [20], 36 µM (active).
`Clc1ccc(C(c2ccc(Cl)cc2)C(Cl)Cl)cc1`: the AC50 in [1] is 100 µM (active); in assay [3], 93.7 µM (active); in assay [4], 156 µM (active); in assay [5], 89.6 µM (active); in assay [6] it was 63.9 µM (active); in [7], 89.1 µM (active). Also, the AC50 in assay [8] is 107 µM (active); in assay [9], 90.9 µM (active); in assay [10], 93.8 µM (active); in assay [11] it was 104 µM (active); in assay [13], 68.3 µM (active); in assay [15], 108 µM (active). The results for the AC50 in [16] and in assay [18] were 114 µM (active) and 87.1 µM (active), respectively. In addition, the outcome in assay [2], in assay [12], in [17], in assay [19] and in assay [20] was inactive.
For `CN(C)c1ccccc1`, the compound was classed as inactive in assay [1], in assay [2], in assay [3], in assay [4], in assay [5] and in assay [6]. In addition, the result in [7], in assay [8], in assay [9], in assay [10], in assay [11] and in assay [12] was inactive. Besides, the compound was classed as inactive in assay [13], in [14], in assay [15], in [16], in assay [17] and in assay [18]. In addition, the compound was classed as inactive in [19] and in assay [20].
As to `c1ccc2c(c1)oc1ccccc12`, the call in assay [1], in [2], in [3], in assay [4], in assay [5] and in assay [6] was inactive. For the same compound, the compound was classed as inactive in assay [7], in assay [8], in [9], in [10], in assay [11] and in assay [12]. In addition, the outcome in assay [15], in assay [16], in assay [17], in assay [18], in assay [19] and in assay [20] was inactive. Besides, the AC50 in assay [13] was 0.0888 µM (active).

Broadly, the AC50 is the midpoint of the concentration-response curve, whichever way the signal moves.
